Measured values published in PubChem BioAssay AID463173 (ICCB-Longwood Screening Facility, Harvard Medical School, 2010).
Hit rate of the full screen: of about 52,000 compounds, about 1,700 (3.3%) were called active. The full list was thinned out, with actives kept by preference. Unmarked numbers belong to inactive results. Rule as the data show it: active = survival mostly below about 52% (no sharp cut-off); inactive = mostly above about 56%.

Each molecule was assayed on Wild type (assay: S. aureus survival, RN4220 and DeltatarO strains – OD600, teichoic acid synthesis inhibitors, primary screen (AID 463173)). Details: S. aureus RN4220 wild type/DeltatarO growth, OD600, 18 h, stronger effect = lower value, screened at 18.75 µg/mL (by protocol).

Compound	survival
CCOc1ccc(CN2CCC(C(=O)NCC3CCCO3)CC2)cc1OC (stereo not given)	99%
CCOC(=O)c1cnc2c(C(F)(F)F)cccc2c1Nc1cccc(C(=O)OC)c1	26%
Cc1ccccc1Nc1sc(C(=O)c2ccc(F)cc2)c(N)c1C(=O)NCCc1ccccc1	55%
Cc1ccc(Cl)cc1N1CCN(C(=O)c2ccc3nc(N4CCC(C)CC4)sc3c2)CC1	16%
O=C(Nc1ccc(F)cc1)c1oc2ccccc2c1NC(=O)C1CCCCC1	14%
CCc1ccc(NC(=O)[C@H](CSCc2ccccc2)N2Cc3ccccc3C2=O)cc1	79%
Cc1ccc(OCC(=O)Nc2c(C(=O)c3ccc(Cl)cc3)oc3ccccc23)cc1C	129%
Cc1nn2c3c(cnc2c1-c1ccc(Cl)cc1)C(=O)CC(c1ccc(C(C)C)cc1)C3 (stereo not given)	78%
COc1ccccc1CNC(=O)c1cc2c(s1)-c1ccccc1OC2	92%
COc1cc(Cl)c(C)cc1NC(=O)CSCc1nc(-c2ccc(OC)c(OC)c2)no1	73%
Cc1cccc(C)c1OC(=O)CSc1nnc(-c2cccs2)o1	83%
COc1ccccc1NS(=O)(=O)c1cn(C)c(C)n1	10% (active)
CCC(Cn1nnc2ccccc2c1=O)NC(=O)Nc1ccccc1OC (stereo not given)	93%
COc1ccc(NC(=O)Cn2c(=O)n(CCC(=O)NCCc3ccc(OC)c(OC)c3)c(=O)c3ccccc32)cc1Cl	92%
Fc1ccccc1Cn1c(-c2ccccc2)nc2ccccc21	1% (active)
COc1ccc(CC(=O)NCc2ccc3c(c2)CCN3C(C)=O)cc1OC	78%
CCOC(=O)c1cccc(NC(=O)CCCn2c(C)c3cnn(-c4ccccc4)c(=O)c3c2C)c1	77%
COC(=O)c1ccc(NC(=O)CSc2cn(CC(=O)N3CCCCC3)c3ccccc23)cc1	89%
Cc1cccc(OCC(=O)N(Cc2cccc(Cl)c2)Cc2ccco2)c1C	85%
O=C(c1cccc(Cl)c1)N1CCC(c2nc3c(nnn3Cc3ccc(F)cc3F)c(=O)[nH]2)CC1	9% (active)
COc1ccc(OC)c(CNC(=O)Cc2ccc(NC(=O)N3CCSc4ncccc43)cc2)c1	64%
CCc1ccccc1NC(=O)CN(c1cccc(C)c1C)S(C)(=O)=O	72%
CCCNC(=O)Cn1nc(-c2ccc(F)cc2)c2cnc3ccc(F)cc3c21	82%
CC1=C(C(=O)Nc2cccc(C(F)(F)F)c2)C2(CCCCCC2)OC1=O	0% (active)

Compound	survival
COc1cccc(CNC(=O)c2cc(-c3ccc(Cl)cc3)n[nH]2)c1	136%
O=C(Cc1ccc(F)cc1)NCCc1csc(-c2cccc(F)c2)n1	69%
O=C(Nc1cc(-c2nc3ccccc3o2)ccc1Cl)c1cccc2c(Cl)cccc12	64%
COc1cccc(CNS(=O)(=O)c2ccc(-c3cc(C(F)(F)F)on3)s2)c1	87%
CN(C1CCCCC1)S(=O)(=O)Cc1ccccc1	94%
CCC(=O)N1c2ccc(S(=O)(=O)CCC(=O)NCc3cccc(OC)c3)cc2CC1C (stereo not given)	82%
Cc1ccc(NC(=O)N2CC3CCCN3c3ccccc32)cc1Cl (stereo not given)	83%
CCOc1ccccc1NC(=O)C(CC)n1c(C(=O)OC)cc2occc21 (stereo not given)	0% (active)
O=S(=O)(Nc1ccccc1C(F)(F)F)c1ccc(N2CCCCS2(=O)=O)cc1	136%
NC(=S)N/N=C/c1ccc(Sc2cccc3cccnc23)o1	115%
O=C(Nc1cccc(C(F)(F)F)c1)Nc1ccc2snnc2c1	29% (active)
CCOC(=O)c1cccc(NC(=O)NCCc2c(C)nn(C)c2C)c1	63%
Cc1ccc(N(C)S(=O)(=O)c2nnc(NC(=O)CC(C)C)s2)cc1	87%
O=C(c1cccn1-c1nnc(N2CCCC2)s1)N1CCN(c2ccccc2)CC1	19%
CCN(CC)CCCNC(=O)c1nn(-c2ccc(OC)c(Cl)c2)c(=O)c2c1c1ccccc1n2C	80%
CCOC(=O)c1cnc2c(OC)cccc2c1Nc1cccc(O)c1	73%
Cc1ccc(N2CCN(c3nc4ccc(C)cc4n4nnnc34)CC2)c(C)c1	76%
Cc1ccccc1Cn1c2ccccc2c2cnn(CC(=O)NC3CCC(C)CC3)c(=O)c21 (stereo not given)	78%
CCOC(=O)c1c(NC(=O)C(C)Oc2ccc(Cl)c(C)c2)sc2c1CCCC2 (stereo not given)	50%
Cc1ccc(CNC(=O)c2c(Nc3ccccc3C)sc(C(=O)c3ccc(F)cc3)c2N)cc1	-3% (active)
Cc1c(C(=O)Nc2ccccc2Br)oc2ccc(S(=O)(=O)N3CCCCCC3)cc12	83%
O=C(Nc1ccc2nc(SCC(=O)N3CCCC3)sc2c1)c1ccc(F)cc1	87%
COc1ccc(C2C=C(c3ccc(Cl)c(Cl)c3)Nc3ncnn32)cc1 (stereo not given)	26%
Cc1ccc(Sc2c(C)nn(C(C)(C)C)c2OC(=O)CC(C)C)cc1	-8% (active)

Compound	survival
CCOc1ccc(OCC)c(NS(=O)(=O)c2c(C(=O)N3CCCCCC3)c(C)n(C)c2C)c1	71%
Cc1ccc(C)c(N2CCN(C(c3ccccc3)c3nnc(-c4ccccc4)o3)CC2)c1 (stereo not given)	1% (active)
COc1cccc(COC(=O)c2nn(-c3ccccc3)nc2N)c1	24%
Cc1oc(-c2ccccc2)nc1Cn1c(=O)cc(-c2ccccc2)c2c(C)nn(C)c21	76%
CCc1ccc(C2C(C(=O)Nc3ccccc3)=C(C)Nc3c(C(=O)Nc4ccc(C)cc4)cnn32)cc1 (stereo not given)	-1% (active)
CCN(C(=O)Cn1c(C(=O)OC)cc2sccc21)c1cccc(C)c1	73%
Cc1cc(OCC(=O)NC(Cc2c[nH]c3ccccc23)C(=O)O)ccc1Cl (stereo not given)	69%
Cc1ccc(NC(=O)Cn2c(=O)n(Cc3nc(C)no3)c(=O)c3cc4c(cc32)OCO4)cc1	90%
Cc1nn(C(C)(C)C)c(OC(=O)C(C)(C)C)c1Sc1ccccc1	-9% (active)
Cc1ccccc1Cn1c(=O)n(CCc2ccccc2)c(=O)c2ccccc21	4% (active)
COc1cccc(C2C(C(=O)Nc3ccc(C)cc3C)=C(C)Nc3c(C(=O)Nc4cccc(C)c4)cnn32)c1OC (stereo not given)	78%
COC(=O)c1ccc(NC(=O)Cn2nc(C(=O)Nc3ccc(C)cc3)ccc2=O)cc1	85%
CCc1ccc(NS(=O)(=O)c2ccc3[nH]cc(C(=O)NC4CCCC4)c(=O)c3c2)cc1	9% (active)
COc1ccc2c(c1)c1c(c(=O)n(CCc3ccccc3)c(=O)n1Cc1ccc(Cl)cc1)n2C	63%
CCOC(=O)C1CCN(S(=O)(=O)c2cc3c4c(c2)C(C)C(=O)N4CCC3)CC1 (stereo not given)	88%
CCCCN(CCCNC(=O)c1cc(Nc2ccc(OC)c(OC)c2)nc2ccccc12)Cc1ccccc1	79%
CC(C)c1ccc(NC(=O)c2cc3c(=O)oc4ccccc4c3s2)cc1	87%
COc1ccc(C(=O)NCC(c2ccco2)S(=O)(=O)c2ccccc2)cc1 (stereo not given)	-6% (active)
COc1ccc(-n2cc(C(=O)Oc3cc(C)cc(C)c3)c3ccccc3c2=O)cc1	153%
NC(=O)CSc1oc(-c2ccco2)nc1S(=O)(=O)c1ccc(Cl)cc1	68%
COc1cccc(C(=O)Nc2ccccc2-c2nc3ccccc3s2)c1	42%
CCCCn1c(NCc2ccc(N(C)C)cc2)nc2ccccc21	70%
CSc1nnc(-c2cc3ccccc3cc2O)n1C	111%
CC(C)(C)c1ccc(-c2nc(NC(=O)CSc3ncnc4sc5c(c34)CCCC5)ns2)cc1	73%

Compound	survival
CCc1ccc(NC(=O)CC2C(=O)N(c3ccc(Cl)cc3)C(=O)N2Cc2cccs2)cc1 (stereo not given)	47%
COc1cc(NC(=O)CC2C(=O)N(c3cccc(C)c3)C(=O)N2Cc2cccs2)cc(OC)c1 (stereo not given)	53%
Fc1ccc(Nc2nc3nonc3nc2Nc2cccc(C(F)(F)F)c2)cc1	-1% (active)
CCCNS(=O)(=O)c1ccc(OCC(=O)NCc2ccccn2)cc1	122%
Cc1ccccc1Nc1c(-c2ccncc2)nc2ccc(Cl)cn12	128%
Cc1cn2c(=O)cc(COc3cccc(NC(=O)c4ccccc4Cl)c3)nc2s1	88%
O=S(=O)(Nc1ccc(Br)cc1)c1ccc2nc(-c3ccccc3)[nH]c2c1	-3% (active)
CCn1c(C(=O)N2CCC(C(=O)N3CCN(c4ccc(OC)cc4)CC3)CC2)cc2sccc21	62%
COc1ccc(NC(=O)CSc2nc(-c3ccc(OC)cc3)cc(=O)[nH]2)cc1	148%
CCOC(=O)c1cnc2c(C)cc(Cl)cc2c1NCCc1ccc(OC)c(OC)c1	48%
Cc1cccc(-c2noc(CN(C(=O)c3ccccc3Cl)C(C)C)n2)c1	86%
CCC(Sc1ccc2nnc(CCNS(=O)(=O)c3ccc(OC)cc3)n2n1)C(=O)OC (stereo not given)	84%
CNC(=O)C1CCC(Cn2c(=O)c3sccc3n(CC(=O)NCc3ccc(F)cc3)c2=O)CC1 (stereo not given)	45%
COc1ccc(OCCn2cnc3ccccc32)cc1	107%
N#C/C(=C\c1ccc(-c2ccc(F)cc2F)o1)c1nc2ccccc2[nH]1	38%
CCc1ccc(CNC(=O)c2ccc(-c3nc(CSc4ccc(C)cc4)c(C)o3)cc2)cc1	63%
CC1=C(c2ccc(C(C)C)cc2)S(=O)(=O)N=C1N1CCC(C(=O)NCc2ccccc2)CC1	-3% (active)
COc1ccc(-c2noc(CN(C(=O)Cc3ccc(C)cc3)C(C)C)n2)cc1	5% (active)
Cn1c(=O)oc2cc(S(=O)(=O)N3CCCC(C(=O)NCCc4ccc(Cl)cc4)C3)ccc21 (stereo not given)	90%
Cc1cc(C)n(-c2nc3ccccc3nc2Nc2ccc(Cl)c(C(=O)OC(C)C)c2)n1	84%
CC1=C(C(=O)Nc2ccccc2)C(c2ccc(Br)cc2)n2nc(CCCO)nc2N1 (stereo not given)	79%
CCOc1ccc(CCNC(=O)Cn2nc(C)c3c(C)n(-c4ccccc4)nc3c2=O)cc1OCC	19%
Cc1nn(C(C)(C)C)c(OC(=O)c2c(F)cccc2F)c1Sc1ccccc1	117%
